The source of these data is PMC4336329 (PLoS ONE, 2015).

Each structure is given as a SMILES string. The whole screen tested about 310,000 compounds, of which about 14,000 (4.5%) showed an effect of 50% or more. Effects have a minus sign here. Only a selection was taken, and strong results are over-represented in it overall.
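Further: peak tail current of the secondary pulse compared with the same well before compound.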

The assay deals with human ether-à-go-go-related gene (hERG) potassium channel (human, UniProt Q12809). Briefly: primary screen, population patch clamp on CHO cells stably expressing hERG; higher = less effect of the substance.
human ether-à-go-go-related gene (hERG) potassium channel, sequence (Q12809 whole entry, looked up): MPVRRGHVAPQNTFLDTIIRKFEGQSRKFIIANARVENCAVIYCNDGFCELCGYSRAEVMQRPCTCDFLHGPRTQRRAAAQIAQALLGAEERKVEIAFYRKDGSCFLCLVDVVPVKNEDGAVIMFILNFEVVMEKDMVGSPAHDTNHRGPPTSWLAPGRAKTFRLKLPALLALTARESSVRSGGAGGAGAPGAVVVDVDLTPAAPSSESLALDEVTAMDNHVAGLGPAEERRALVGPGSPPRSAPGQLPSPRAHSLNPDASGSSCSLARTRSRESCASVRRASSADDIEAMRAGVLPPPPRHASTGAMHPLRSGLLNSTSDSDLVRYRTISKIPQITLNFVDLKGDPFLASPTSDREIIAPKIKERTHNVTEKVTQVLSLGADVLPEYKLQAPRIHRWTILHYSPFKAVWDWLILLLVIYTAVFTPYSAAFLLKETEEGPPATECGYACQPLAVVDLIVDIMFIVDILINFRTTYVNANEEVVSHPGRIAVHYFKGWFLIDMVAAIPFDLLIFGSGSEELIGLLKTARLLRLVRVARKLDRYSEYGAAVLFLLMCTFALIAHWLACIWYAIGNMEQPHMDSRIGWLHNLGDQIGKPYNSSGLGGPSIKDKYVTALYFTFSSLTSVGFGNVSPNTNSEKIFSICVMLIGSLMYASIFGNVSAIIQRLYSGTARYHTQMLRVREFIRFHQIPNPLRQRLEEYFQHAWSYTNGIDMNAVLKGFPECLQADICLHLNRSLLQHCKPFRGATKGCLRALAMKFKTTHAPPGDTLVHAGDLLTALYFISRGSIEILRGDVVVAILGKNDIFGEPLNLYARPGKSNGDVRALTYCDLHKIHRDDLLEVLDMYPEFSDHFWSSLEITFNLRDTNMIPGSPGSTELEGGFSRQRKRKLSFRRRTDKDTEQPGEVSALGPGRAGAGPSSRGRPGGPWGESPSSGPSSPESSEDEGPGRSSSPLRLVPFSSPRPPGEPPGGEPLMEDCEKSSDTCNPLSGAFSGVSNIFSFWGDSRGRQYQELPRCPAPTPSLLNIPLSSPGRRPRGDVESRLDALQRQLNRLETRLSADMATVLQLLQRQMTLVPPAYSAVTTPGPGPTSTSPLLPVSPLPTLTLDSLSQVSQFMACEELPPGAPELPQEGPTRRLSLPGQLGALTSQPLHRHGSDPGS
With `O=C(NCc1ccccn1)c1ccc(NS(=O)(=O)c2cccc(Cl)c2)cc1`, the “hERG current change (%, negative = inhibition) at 10uM” value turned out to be 7.73%.

As for `Cl.NC1=NC(c2cccc(Cl)c2)N(CCc2ccc(F)cc2)C(N)=N1` (stereo not shown), the “hERG current change (%, negative = inhibition) at 10uM” value is listed as 15.6%.

Take `O=C(Nc1cccc(Cl)c1)N1CCCC1`: the “hERG current change (%, negative = inhibition) at 10uM” value was 5.7%.

On to `CCOC(=O)CSc1ncc(-c2cccc(Cl)c2)cn1`, for which the “hERG current change (%, negative = inhibition) at 10uM” value worked out at -17.4%.

`COc1cccc(-c2nnc3n2N=C(c2cccc(Br)c2)CS3)c1`: the “hERG current change (%, negative = inhibition) at 10uM” value is 6.32%.

With `COCCn1nnnc1C(c1ccc(OC)cc1)N1CCN(C(=O)c2ccco2)CC1.Cl` (stereo not shown), the “hERG current change (%, negative = inhibition) at 10uM” value is given as -4.77%.

`CCOC(=O)N1CCN(C(=O)c2ccc(S(=O)(=O)NCc3ccco3)cc2)CC1`: the “hERG current change (%, negative = inhibition) at 10uM” value is -2%.

On to `COc1cc(CNC2CCCC2)cc(Cl)c1OCc1ccccc1F.Cl`, for which the “hERG current change (%, negative = inhibition) at 10uM” value was -1.44%.

Regarding `O=C1C=C(NCc2ccc(Cl)cc2)CC(c2ccco2)C1` (stereo not shown), the “hERG current change (%, negative = inhibition) at 10uM” value is reported as -82.2%.

Consider `CC(C)(C)N1CC(OC(N)=O)C1`, for which the “hERG current change (%, negative = inhibition) at 10uM” value is recorded as 21%.

Take `CN(C)c1ccc(C(CNC(=O)c2ccccc2F)c2c[nH]c3ccccc23)cc1` (stereo not shown): the “hERG current change (%, negative = inhibition) at 10uM” value came out at -8.6%.

With `O=C(CN(Cc1ccc(Br)cc1)S(=O)(=O)c1ccccc1)NCC1CCCO1` (stereo not shown), the “hERG current change (%, negative = inhibition) at 10uM” value is -6.72%.

Consider `Cc1cc(C)c2cc(C(=O)N3CCC(N4CCCCC4)CC3)[nH]c2c1`, for which the “hERG current change (%, negative = inhibition) at 10uM” value is -69.2%.

Regarding `COc1ccc(CN2CCCC(C(=O)N3CCCCC3)C2)cc1OC.O=C(O)C(=O)O` (stereo not shown), the “hERG current change (%, negative = inhibition) at 10uM” value was found to be -25.5%.

`CCOC(=O)C1CCN(C(=O)CNC(=O)Cn2c(C)cc3ccccc3c2=O)CC1`: the “hERG current change (%, negative = inhibition) at 10uM” value was 6.61%.

Take `COc1ccc(/C=N/n2cnc3c([nH]c4ccc(Br)cc43)c2=O)cc1CN1CCOCC1`: the “hERG current change (%, negative = inhibition) at 10uM” value is listed as -8.88%.

As for `O=C(/C=C/c1ccco1)N1CCN(S(=O)(=O)c2cccs2)CC1`, the “hERG current change (%, negative = inhibition) at 10uM” value amounted to -7.4%.

Turning to `Cc1nc(NCCCn2ccnc2)c2ccccc2n1.Cl`, the “hERG current change (%, negative = inhibition) at 10uM” value is listed as 3.46%.

Take `Cc1c(C(=O)N(Cc2ccco2)Cc2cccs2)oc2ccccc12`: the “hERG current change (%, negative = inhibition) at 10uM” value is on record as -34.2%.

Turning to `CN(NC(=O)C(C)(C)C)c1nc(-c2ccccc2)nnc1C(F)(F)F`, the “hERG current change (%, negative = inhibition) at 10uM” value was -4.05%.

Turning to `Cc1sc2nc(CN3CCN(c4ccc(O)cc4)CC3)[nH]c(=O)c2c1C`, the “hERG current change (%, negative = inhibition) at 10uM” value was 14.4%.

As for `Clc1ccc(SCCN2CCNCC2)cc1.O=C(O)C(=O)O`, the “hERG current change (%, negative = inhibition) at 10uM” value was found to be -5.25%.

For the compound `CCCNC(=O)C12CCC(C)(C(=O)O1)C2(C)C` (stereo not shown), the “hERG current change (%, negative = inhibition) at 10uM” value is recorded as 17.2%.

Regarding `CC(C)=C(NC(=O)c1ccccc1Br)C(=O)NCCc1nc2ccccc2[nH]1`, the “hERG current change (%, negative = inhibition) at 10uM” value is reported as 3.68%.

Consider `COc1ccc(C(=S)N2CCN(c3cccc(Cl)c3)CC2)c(OC)c1`, for which the “hERG current change (%, negative = inhibition) at 10uM” value is 3.25%.

For the compound `COc1cc2c(cc1NC(=O)CN1CCN(S(=O)(=O)c3ccccc3F)CC1)oc1ccccc12`, the “hERG current change (%, negative = inhibition) at 10uM” value was found to be 10.1%.

As to `CC(OC(=O)CCc1nc2ccccc2c(=O)[nH]1)C(=O)c1ccc(C(C)(C)C)cc1` (stereo not shown), the “hERG current change (%, negative = inhibition) at 10uM” value is -12.3%.

With `CCOC(=O)N1CCC(Nc2c(NCCCN(CC)Cc3ccccc3)c(=O)c2=O)CC1`, the “hERG current change (%, negative = inhibition) at 10uM” value is listed as 6.06%.

Turning to `O=C(O)c1csc(Cc2ccccc2)n1`, the “hERG current change (%, negative = inhibition) at 10uM” value is given as 15.1%.

Regarding `CCOc1ccc(CN2CCN(CCCn3cccn3)CC2CCO)cc1` (stereo not shown), the “hERG current change (%, negative = inhibition) at 10uM” value is on record as -80.1%.

Consider `CC(C)N1CCN(Cc2nc3c(s2)CCCC3)CC1CCO` (stereo not shown), for which the “hERG current change (%, negative = inhibition) at 10uM” value is given as 18.9%.

In the case of `Cl.OCCCCNCc1cc(Br)ccc1OCc1ccccc1`, the “hERG current change (%, negative = inhibition) at 10uM” value is -61.8%.

For `Brc1ccc(-c2csc(Nc3nc(-c4ccc(Br)cc4)cs3)n2)cc1`, the “hERG current change (%, negative = inhibition) at 10uM” value is reported as 15%.

Turning to `Cc1nn(CC(=O)Nc2ccc(S(=O)(=O)N(C)C)cc2)c(C)c1[N+](=O)[O-]`, the “hERG current change (%, negative = inhibition) at 10uM” value is reported as -5.89%.

Consider `COc1ccc(-c2[nH]ncc2CNC(C)CCn2cccn2)cc1F` (stereo not shown), for which the “hERG current change (%, negative = inhibition) at 10uM” value is -2.23%.

As to `O=C(NCc1ccc(Cl)cc1)C(=O)NCC1OCCN1S(=O)(=O)c1ccc2c(c1)OCCO2` (stereo not shown), the “hERG current change (%, negative = inhibition) at 10uM” value is recorded as -7.02%.

As to `Cl.O=C(CNC1CCN(Cc2ccccc2)CC1)Nc1ccc(S(=O)(=O)N2CCCCC2)cc1`, the “hERG current change (%, negative = inhibition) at 10uM” value is on record as -69.7%.

Take `Cc1ccccc1OCC(=O)N/N=C/c1cccc(Oc2ccc([N+](=O)[O-])cc2[N+](=O)[O-])c1`: the “hERG current change (%, negative = inhibition) at 10uM” value was 5.59%.

On to `CCN(CC)C(=O)c1ccccc1NC(=O)c1ccccc1SC`, for which the “hERG current change (%, negative = inhibition) at 10uM” value was -39.6%.

On to `O=C(NC1CCCCC1)C(c1ccc2ncccc2c1)N(Cc1ccc2c(c1)OCO2)C(=O)c1cccs1` (stereo not shown), for which the “hERG current change (%, negative = inhibition) at 10uM” value is listed as -37.1%.

Take `CC(C)COC(=O)C1C2C=CC3(CN(C4CCCC4)C(=O)C13)O2` (stereo not shown): the “hERG current change (%, negative = inhibition) at 10uM” value is -15.4%.

Turning to `CN(CCOc1ccc(Cl)cc1)CC(O)c1ccccc1.O=C(O)C(=O)O` (stereo not shown), the “hERG current change (%, negative = inhibition) at 10uM” value is reported as -60.4%.

For the compound `COCCn1c(SCC(=O)Nc2cc(OC)ccc2OC)nc2c(c1=O)SC(C)C2` (stereo not shown), the “hERG current change (%, negative = inhibition) at 10uM” value is reported as -18.5%.
